# According to PubChem BioAssay AID1259343 (VanderVen Lab, College of Veterinary Medicine, Cornell …, 2017):
# Screen size: about 6,200 compounds; about 2,900 (47%) were called active. No stated cut-off is given here; in the data, active means inhibition above about 50%; inactive means the rest. So high a share suggests a set chosen from earlier hits. Some of the results follow.
# Test: Mycobacterium tuberculosis growth inhibition, primary screen (AID 1259343)
# Details: inhibition: at 10 µM, hits give high values; outcome: 10 uM
row,Compound,inhibition
1,COc1cccc(CN(C)C(=O)c2cc3ccccc3o2)c1OC,39.1% (inactive)
2,CC1OC(=O)[C@@H](C(C)C)NC(=O)C(C(C)C)OC(=O)[C@H](C(C)C)NC(=O)C(C)OC(=O)[C@@H](C(C)C)NC(=O)C(C(C)C)OC(=O)[C@H](C(C)C)NC(=O)C(C)OC(=O)[C@@H](C(C)C)NC(=O)C(C(C)C)OC(=O)[C@H](C(C)C)NC1=O (stereo partly specified),101% (active)
3,c1ccc2c(c1)CCC(=NNc1nc3ccccc3s1)C2,48.5% (inactive)
4,N#Cc1ccc(CN2CC=C(c3ccc(O)cc3)CC2)c(F)c1,-43% (inactive)
5,CCN1C(=Cc2cc(C)[n+](C3CCCCC3)c(C)c2)Sc2ccccc21,-19.4% (inactive)
6,N[C@H](C(=O)O)[C@@H]1CC(Cl)=NO1,91.8% (active)
7,O=c1c(NCCc2ccccc2)nccn1-c1ccccc1,23.1% (inactive)
8,O=C(Nc1nc(CN2CCCCC2)cs1)c1cc(F)cc(F)c1,-30.9% (inactive)
9,Cc1ccc(CSc2nc(CC(=O)NC3CC3)cs2)cc1,50% (inactive)
10,COc1ccc(NC(=O)N2CCCC(C(=O)c3cccc(OC(C)C)c3)C2)cc1OC (stereo unspecified),19% (inactive)
11,O=C(Cc1cc(-c2ccc(F)cc2F)on1)NCCCc1ccccc1,54% (active)
12,CC(C)c1cc(C(=O)N2CCCC(N3CCN(c4cccc(C(F)(F)F)c4)CC3)C2)on1 (stereo unspecified),46.1% (inactive)
13,CCC(C)n1nccc1NC(=O)c1n[nH]c2ccccc2c1=O (stereo unspecified),3.7% (inactive)
14,CC(C)c1nc(CC(=O)N(C)Cc2ccc(C3CC3C)o2)cs1 (stereo unspecified),83.2% (active)
15,CC(C)NC(=S)NN=Cc1cccs1,100% (active)
16,O=C(CC1CCCC1)NCCCNC(=O)CC1CCCC1,7.09% (inactive)
17,Cc1c(CN2CCCC(C(=O)Nc3cccc(-n4cccn4)c3)C2)[nH]c2ccccc12 (stereo unspecified),35.5% (inactive)
18,Clc1ccc(C(Cn2ccnc2)OCc2c(Cl)cccc2Cl)c(Cl)c1 (stereo unspecified),-47.1% (inactive)
19,CC(CCC(=O)O)[C@H]1CCC2C3CC[C@@H]4C[C@H](O)CC[C@]4(C)C3C=C[C@@]21C (stereo partly specified),34.3% (inactive)
20,Cc1ncsc1CCC(=O)N1CCC(C(=O)Nc2cccc(-c3ccco3)c2)CC1,86.6% (active)
21,Cc1cnc(C)c(N2CCN(Cc3nc(-c4ccc5c(c4)OCO5)no3)CC2)n1,92.2% (active)

row,Compound,inhibition
1,Cc1cc(=O)[nH]c(-n2nc(C)cc2NC(=O)c2cccc(C(F)(F)F)c2)n1,102% (active)
2,CN1CCc2c(sc(NC(=O)c3ccccc3)c2-c2nc3ccccc3s2)C1,29.3% (inactive)
3,Clc1cccc(N2CCN(c3nnnn3-c3ccccc3)CC2)c1,-17.8% (inactive)
4,Cc1cccc(OC2CN(c3nc(-c4ccccn4)nc4c3CCNC4)C2)c1,26.7% (inactive)
5,NC(=S)Cc1nc2ccccc2[nH]1,98.2% (active)
6,COc1ccc2c(c1OC)C(=O)OC2Nc1ccc(I)cc1 (stereo unspecified),72.8% (active)
7,CCC(=O)O[C@H]1CCC2C3CCc4cc(O)ccc4C3CC[C@@]21C (stereo partly specified),46.7% (inactive)
8,O=C(c1cc(COc2cncc(Cl)c2)on1)N(CCO)Cc1cccs1,89.6% (active)
9,CC1(C)[C@H]2CC[C@@H](CNC(=O)c3cc(=O)n(-c4ccccc4)[nH]3)[C@@H]1C2,23.3% (inactive)
10,COc1cccc(CC2(CO)CCCN(C(=O)Nc3cccc(C(F)(F)F)c3)C2)c1 (stereo unspecified),11% (inactive)
11,Cc1cccc(N2CCC(=NC(N)=S)N2)c1,33.7% (inactive)
12,COc1cccc(Oc2cncnc2-c2ccc(OC)cc2O)c1,76.5% (active)
13,CC1(C(=O)Nc2nc(-c3ccccc3Cl)cs2)Cc2ccccc2C(=O)O1 (stereo unspecified),37.1% (inactive)
14,NC(c1ccccc1)c1csc(Nc2ccc(C(F)(F)F)cn2)n1 (stereo unspecified),1.35% (inactive)
15,Cc1nc(-c2ccc(Oc3ccc(C(F)(F)F)cn3)cc2)no1,89.7% (active)
16,c1ccc(-c2noc3nc(NC4CC4)ccc23)cc1,44.6% (inactive)
17,Cc1cc2c(=O)n(Cc3ccco3)c(SCC(=O)c3cccs3)nc2s1,85.2% (active)
18,COc1ccccc1OCCCOc1ccccc1F,80% (active)
19,C[CH2][Hg][S]c1ccccc1C(=O)O,102% (active)
20,O=C(NCCc1ccccc1)c1c(O)nc2sccn2c1=O,1.99% (inactive)
21,CCCc1cc(NC)n2nc(C)c(-c3ccccc3)c2n1,95.4% (active)

row,Compound,inhibition
1,CCc1c(C)nc(-c2ccc(C(F)(F)F)cc2)nc1N1CCNCC1,61.7% (active)
2,Cc1ccccc1CON=Cc1cccc([N+](=O)[O-])c1,54.1% (active)
3,COc1cccc2c1OCCCN(Cc1nc(-c3ccc(C(F)(F)F)cc3)oc1C)C2,23.4% (inactive)
4,Cc1[nH]c2ccccc2c1N=Nc1ccc(SC(F)F)cc1,58.3% (active)
5,CCCCCCSC1=C(C#N)C2(CCCC2)C(C#N)C(=O)N1 (stereo unspecified),inactive
6,CCOC(=O)c1c(C)[nH]c(N=Nc2ccc3c(c2)OCO3)c1C,104% (active)
7,Clc1ccc(NN=Cc2ccccn2)cc1Cl,14.1% (inactive)
8,CCCCNC(=S)NN=Cc1ccc(C)s1,71% (active)
9,CCOP1(=S)C(=C2N(C)c3ccccc3C2(C)C)C=NN1c1ccccc1 (stereo unspecified),27.1% (inactive)
10,COc1ccc(CCc2nnc(CCC(=O)N3CCC(c4ccc(F)cc4)C3)o2)cc1 (stereo unspecified),15.2% (inactive)
11,Fc1cccc(-c2nc3c(NCc4ccccc4)nccc3[nH]2)c1,58.3% (active)
12,N#CC(=Cc1ccccc1I)c1nc(-c2ccccc2)cs1,10.6% (inactive)
13,O=[N+]([O-])c1ncc[nH]1,43.1% (inactive)
14,O=C(OCC(=O)N1CCCC1)c1ccc([N+](=O)[O-])o1,39% (inactive)
15,Cc1cc(C)cc(-c2n[nH]c(=S)o2)c1,101% (active)
16,c1ccc(-c2nc3c(c(N4CCN(Cc5cccc6cccnc56)CC4)n2)CCC3)cc1,31.1% (inactive)
17,CC(C)c1cc(=O)[nH]c(-n2nc(-c3cccs3)cc2NC(=O)CCc2ccccc2)n1,19.2% (inactive)
18,O=S(=O)(Nc1cc(Cl)cc(Cl)c1)c1cc(Cl)ccc1Cl,56.9% (active)
19,C=CCc1ccc(OCCCCn2cnc3ccccc32)c(OC)c1,61.1% (active)
